Results on 40 compounds are retold here after ChEMBL document CHEMBL3988442, “University of Dundee, Small-Polar-MMV Screening Library” (2021).

The first test addresses T1, Aspartate--tRNA(Asp/Asn) ligase (Mycobacterium tuberculosis (strain ATCC 25618 / H37Rv)) (UniProt P9WFW3).
T1 sequence (whole entry): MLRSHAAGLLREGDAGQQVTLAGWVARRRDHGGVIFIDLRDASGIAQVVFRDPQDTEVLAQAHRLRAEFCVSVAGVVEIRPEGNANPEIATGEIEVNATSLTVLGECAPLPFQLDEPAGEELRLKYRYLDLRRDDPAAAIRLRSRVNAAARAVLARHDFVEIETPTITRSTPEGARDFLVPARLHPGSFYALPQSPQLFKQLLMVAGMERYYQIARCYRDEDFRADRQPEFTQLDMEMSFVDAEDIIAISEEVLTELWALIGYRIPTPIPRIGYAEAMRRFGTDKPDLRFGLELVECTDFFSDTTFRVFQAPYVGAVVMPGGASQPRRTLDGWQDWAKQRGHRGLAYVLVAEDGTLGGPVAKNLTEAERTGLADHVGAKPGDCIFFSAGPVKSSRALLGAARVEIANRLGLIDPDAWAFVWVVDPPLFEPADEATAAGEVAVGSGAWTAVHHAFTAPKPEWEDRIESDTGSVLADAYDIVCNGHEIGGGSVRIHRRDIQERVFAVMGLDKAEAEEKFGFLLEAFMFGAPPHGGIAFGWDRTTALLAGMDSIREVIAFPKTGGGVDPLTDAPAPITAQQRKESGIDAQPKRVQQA
The test is described as follows: Assay for Asp RNA synthetase-1 from Mycobacterium tuberculosis. Format: functional. Further details: scale not given: direction of the effect not stated beside the values. The note with it: 30 µM.
In the case of `Cc1cccc(COC[C@@H]2CC[C@H]3[C@H](CCN3Cc3ccco3)O2)n1`, the Percent Effect was -0.843%.

As for `CCc1ccc(S(=O)(=O)Nc2cc(OC)c(OC)cc2C(=O)O)s1`, the Percent Effect is 5.87%.

Regarding `Cc1cc(C2CCCN(C(=O)CN3CCN(C)CC3)C2)n[nH]1` (stereo not given), the Percent Effect is -0.728%.

`c1ccc(NCc2cn3c(n2)CN(Cc2cccnc2)CC3)nc1`: the Percent Effect is -1.64%.

As for `Cn1cnc2c1C(COCC1CCOCC1)CN(C1CCOCC1)C2` (stereo not given), the Percent Effect came to 3.46%.

`CC(=O)N1CCCN(C(=O)c2oc(Br)cc2C)CC1`: the Percent Effect is -0.167%.

Consider `Cc1ccc(C(C)N(C)Cc2nc3c(cnn3C)c(=O)[nH]2)cc1` (stereo not given), for which the Percent Effect was 1.46%.

Take `COCCN1CCCC(O)(CN2CCN(c3ncccc3C)CC2)C1=O` (stereo not given): the Percent Effect was found to be 5.57%.

In the case of `CCn1cc2c(n1)CN(CC1CC1)CC2COCC1CC1` (stereo not given), the Percent Effect is -2.72%.

On to `Cc1nc(C2CCCN2CC(=O)N2CCCc3ccccc32)no1` (stereo not given), for which the Percent Effect was found to be 2.35%.

As for `c1ccc(OCCCN2CCN(c3ccc4nncn4n3)CC2)cc1`, the Percent Effect was -0.637%.

`O=C(CCc1nccs1)N1CCN(c2cccnn2)CC1`: the Percent Effect was -2.05%.

Take `Cc1ccc(=O)n(CC2(O)CCN(Cc3cnc(C)nc3)CC2)n1`: the Percent Effect stood at 1.71%.

For the compound `Cc1csc(Nc2cc(C3CCCCN3C)nc(C)n2)n1` (stereo not given), the Percent Effect is -2.66%.

In the case of `Cc1cc(C)n(CC(=O)NC(Cc2ccsc2)c2ccccn2)c(=O)n1` (stereo not given), the Percent Effect is -2.19%.

As for `CCN1CC(C(=O)N(C)Cc2ccon2)CC1=O` (stereo not given), the Percent Effect was -0.748%.

As to `O=C(NC1CC1)[C@H]1C[C@@H]2CCN(CCc3ccccc3)C[C@H]2O1`, the Percent Effect was 3.49%.

Turning to `CN(C)[C@@H]1CN(Cc2ccoc2)C[C@@H]2CCCO[C@@H]21`, the Percent Effect is -2.7%.

`c1ccc(-n2cc(CN3CCCC(Cn4cncn4)C3)nn2)cc1` (stereo not given): the Percent Effect was -9.82%.

Consider `CSCCCN1CC[C@@H](NC(=O)c2cnccn2)[C@H](O)C1`, for which the Percent Effect is -0.39%.

In a further test the target is Shiga toxin 2 (Escherichia coli O157:H7) (UniProt P09385+P09386). Nature of the test: E. coli 0.157:H7 Shiga Toxin SOP - stx2 screening assay. Format: functional. Further details: scale not given: direction of the effect not stated beside the values. As to conditions: 30 µM.
`CN(CC(=O)N1CCN(c2ccccc2F)CC1)c1cnccn1`: the Percent Effect worked out at 8.69%.

Consider `CC(C)NC(=O)[C@@H](NC(=O)N1CCN(c2ccc(Cl)cc2)CC1)C(C)C`, for which the Percent Effect is -49%.

On to `O=C(c1ccc2c(c1)OCO2)N1CCN(c2cnccn2)CC1`, for which the Percent Effect was -14.6%.

For `Cc1cc(C)c(CNC(=O)N2CCN(c3cnccn3)CC2)c(=O)[nH]1`, the Percent Effect amounted to 9.86%.

On to `Cn1cccc1C(=O)N1CCCC2(CCN(CCN3CCCC3)C2=O)C1` (stereo not given), for which the Percent Effect is -30.4%.

Regarding `O[C@H]1[C@H](n2cc(-c3ccccc3)nn2)c2ccccc2C12CCNCC2`, the Percent Effect is -10.9%.

For the compound `O=C(Cc1ccc(F)cc1)NCCNCC1CNc2ccnn2C1` (stereo not given), the Percent Effect is -33.6%.

On to `COCCC(=O)N1CCN(CCN(C)C)c2ncccc2C1`, for which the Percent Effect is -25.6%.

On to `O=C(Nc1ccccn1)N(CCO)Cc1ccsc1`, for which the Percent Effect was 31.7%.

As for `Cc1cccc(N2CCN(C(=O)Nc3cnn(CC(N)=O)c3)CC2)c1`, the Percent Effect is -45.6%.

Turning to `COc1c(CNCc2ccc(N(C)C)nc2)c(C(C)C)nn1C`, the Percent Effect turned out to be 14%.

Take `CN1CCCC1CNC(=O)CCCOc1ccc(F)cc1` (stereo not given): the Percent Effect turned out to be 1.57%.

Regarding `COCc1cccc(CNC(=O)CN2CCCC2c2noc(C)n2)c1` (stereo not given), the Percent Effect amounted to 14.4%.

Take `CO[C@H]1CN(C(=O)c2ccccn2)[C@@H]2CCCO[C@H]12`: the Percent Effect was determined as 0.669%.

`O=C(NCCN1CCNCC1)c1c(O)c2ccccc2[nH]c1=O`: the Percent Effect is -77.4%.

In the case of `CCN1CCCC1CN(CCN(C)C)S(=O)(=O)c1ccc(C#N)cc1` (stereo not given), the Percent Effect is -8.05%.

For `c1ccc(-c2cnc(CNCC3CCCN3c3cccnn3)o2)cc1` (stereo not given), the Percent Effect turned out to be 11.4%.

As to `CN(Cc1cnn(C)c1)C(=O)c1ccc(=O)n(C)n1`, the Percent Effect was -8.81%.

For `CC(C)Nc1ncnc2c1CCN(C(=O)Cc1ccccn1)CC2`, the Percent Effect was -44.7%.

Turning to `CN(C)CCN1CCC2(CC1)CN(c1cccnc1)C(=O)CO2`, the Percent Effect was -5.11%.

`Cc1cccc(COC[C@@H]2CC[C@H]3[C@H](CCN3Cc3ccco3)O2)n1`: the Percent Effect was -16.8%.

As for `CCc1ccc(S(=O)(=O)Nc2cc(OC)c(OC)cc2C(=O)O)s1`, the Percent Effect is 27.3%.

Consider `Cc1cc(C2CCCN(C(=O)CN3CCN(C)CC3)C2)n[nH]1` (stereo not given), for which the Percent Effect turned out to be 13.2%.

On to `c1ccc(NCc2cn3c(n2)CN(Cc2cccnc2)CC3)nc1`, for which the Percent Effect was -39.5%.

Regarding `Cn1cnc2c1C(COCC1CCOCC1)CN(C1CCOCC1)C2` (stereo not given), the Percent Effect was -20.2%.

Turning to `CC(=O)N1CCCN(C(=O)c2oc(Br)cc2C)CC1`, the Percent Effect is -13.6%.

As for `Cc1ccc(C(C)N(C)Cc2nc3c(cnn3C)c(=O)[nH]2)cc1` (stereo not given), the Percent Effect is 12.8%.

For the compound `COCCN1CCCC(O)(CN2CCN(c3ncccc3C)CC2)C1=O` (stereo not given), the Percent Effect is -7.55%.

For `CCn1cc2c(n1)CN(CC1CC1)CC2COCC1CC1` (stereo not given), the Percent Effect is -2.1%.

Take `Cc1nc(C2CCCN2CC(=O)N2CCCc3ccccc32)no1` (stereo not given): the Percent Effect is -12.2%.

For `c1ccc(OCCCN2CCN(c3ccc4nncn4n3)CC2)cc1`, the Percent Effect is -81.9%.

With `O=C(CCc1nccs1)N1CCN(c2cccnn2)CC1`, the Percent Effect was found to be 12.9%.

Consider `Cc1ccc(=O)n(CC2(O)CCN(Cc3cnc(C)nc3)CC2)n1`, for which the Percent Effect amounted to 5.87%.

On to `Cc1csc(Nc2cc(C3CCCCN3C)nc(C)n2)n1` (stereo not given), for which the Percent Effect is -11.8%.

As for `Cc1cc(C)n(CC(=O)NC(Cc2ccsc2)c2ccccn2)c(=O)n1` (stereo not given), the Percent Effect is -15.3%.

Consider `CCN1CC(C(=O)N(C)Cc2ccon2)CC1=O` (stereo not given), for which the Percent Effect is -14.8%.

In the case of `O=C(NC1CC1)[C@H]1C[C@@H]2CCN(CCc3ccccc3)C[C@H]2O1`, the Percent Effect is -10.6%.

Turning to `CN(C)[C@@H]1CN(Cc2ccoc2)C[C@@H]2CCCO[C@@H]21`, the Percent Effect was 2.87%.

With `c1ccc(-n2cc(CN3CCCC(Cn4cncn4)C3)nn2)cc1` (stereo not given), the Percent Effect was -48.9%.

For the compound `CSCCCN1CC[C@@H](NC(=O)c2cnccn2)[C@H](O)C1`, the Percent Effect worked out at 2.82%.
